Source: PubChem BioAssay AID1851 (National Center for Advancing Translational Sciences (NCATS), 2009)
Out of some 16,000 compounds screened, about 4,000 (25%) were called active. Another 26% or so got no clear call; they are omitted. The list is a sample of the results. The source holds several records for some structures; these can differ, active in one and inactive in another. A number with no mark means an inactive call. Calls come from the whole dose curve; as a rule, active = well fitted curve in the direction sought with a large enough effect; inconclusive = small, poorly fitted or top-dose-only effect, or effect the other way; inactive = no such curve, though single readings can be large or run the other way.

target: Cytochrome P450 2C9 (Homo sapiens) (UniProt P11712); assay: Cytochrome panel assay with activity outcomes; conditions: recombinant CYP, pro-luciferin dealkylation, luminescence, p450-cyp2c9; series mostly up to 57.1 µM
Sequence (P11712 whole entry, looked up): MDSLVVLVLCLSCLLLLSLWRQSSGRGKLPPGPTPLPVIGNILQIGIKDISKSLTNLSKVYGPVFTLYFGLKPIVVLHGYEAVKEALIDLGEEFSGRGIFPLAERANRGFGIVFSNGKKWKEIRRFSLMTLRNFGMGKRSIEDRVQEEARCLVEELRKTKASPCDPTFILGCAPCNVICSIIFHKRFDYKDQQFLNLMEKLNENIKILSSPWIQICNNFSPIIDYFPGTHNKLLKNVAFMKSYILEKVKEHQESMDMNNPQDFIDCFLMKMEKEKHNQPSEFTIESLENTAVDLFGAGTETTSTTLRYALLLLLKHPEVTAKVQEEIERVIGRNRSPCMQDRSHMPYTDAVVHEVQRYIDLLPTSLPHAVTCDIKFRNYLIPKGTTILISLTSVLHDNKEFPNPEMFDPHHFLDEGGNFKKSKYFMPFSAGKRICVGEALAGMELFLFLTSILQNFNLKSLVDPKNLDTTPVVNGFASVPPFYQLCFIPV
% is set by controls: 0 for no effect and ±100 for the full control effect.

Row | SMILES | activity, negative = inhibition | AC50
1 | CC1=C2C(=O)[C@@H]3[C@@H](CC=C4C[C@@H](O)CC[C@@]43C)[C@H]2CC[C@@]12O[C@H]1C[C@H](C)CN[C@H]1[C@@H]2C | -3.17% [at 11.4 µM] | –
2 | C[N+]1([O-])[C@@H]2CC(OC(=O)[C@@H](CO)c3ccccc3)C[C@@H]1[C@H]1O[C@H]12 (stereo partly specified) | inactive | –
3 | O=c1c2ccccc2c2ccccc2c(=O)n1-c1cc2c3ccccc3ccc2c2ccccc12 | – | 0.316 µM (active)
4 | C[C@H](Br)CN(C[C@H](C)Br)c1ccc2c(c1)Cc1ccccc1-2 | – | 3.16 µM (active)
5 | CNC(C)(C)Cc1ccccc1 | 15.3% [at 25.6 µM] | –
6 | Ic1ccccc1CN[C@@H]1C2CCN(CC2)[C@H]1C(c1ccccc1)c1ccccc1 | inactive | –
7 | COc1ccc(C[C@@H]2NC[C@H](O)[C@@H]2OC(C)=O)cc1 | inactive | –
8 | C=C(CC1(CNP(=O)(c2ccccc2)c2ccccc2)CC1)c1ccccc1 | – | 10 µM (active)
9 | COc1cc(-c2ccc(=O)[nH]n2)ccc1OC(F)F | inactive | –
10 | COc1ccc(CNC(=O)/C=C\c2ccc3[nH]cc(CCN(C)C)c3c2)cc1 | inactive | –
11 | CCC(=Nc1cc(OC)ccc1OC)c1c(O)[nH]c(=O)[nH]c1=O | inactive | –
12 | Cc1ccc(S(=O)ON2CCC(C(=O)O)(c3ccccc3)CC2)cc1 (stereo unspecified) | 4.74% [at 11.4 µM] | –
13 | O=C1C=CC(=O)c2c1ccc1c2ccc2ccccc21 | – | 1.26 µM (active)
14 | O=c1cc(-c2ccc(O)cc2)oc2cc(O)cc(O)c12 | inactive | –
15 | NS(=O)(=O)c1cc([C@@]2(O)NC(=O)c3ccccc32)ccc1Cl | -0.302% [at 25.6 µM] | –
16 | O=C(Oc1ccccc1)N1CCC2(CCN(Cc3ccccc3)CC2)CC1 | inactive | –
17 | CCN1C[C@]2(C)CC[C@H](OC)[C@@]34[C@@H]2[C@H](OC(C)=O)[C@]2(OCO[C@@]25C[C@@H](OC)[C@@H]2C[C@@]3(O)[C@H]5[C@@H]2OC)[C@H]14 | inactive | –
18 | COc1cc(C[C@H](C)N)c(OC)cc1I | inactive | –
19 | CC[C@]1(c2cccc(O)c2)CCCCN(C)C1 | 5.89% [at 25.6 µM] | –
20 | NC[C@@H](CC(=O)O)c1ccc(Cl)cc1 | inactive | –
21 | O=C(O)[C@@H](O)[C@@H](O)[C@@H]1[O][Sb][O][C@@H]1CO | 5.16% [at 11.4 µM] | –
22 | c1csc(CN2CC[C@@]3(CCCNC3)C2)n1 | inactive | –
23 | COc1ccc(NC(=O)NC2CC3CCCC(C2)N3Cc2ccccc2)cc1 (stereo unspecified) | inactive | –

Row | SMILES | activity, negative = inhibition | AC50
24 | CC[C@@]1(O)C(=O)OCc2c1cc1n(c2=O)Cc2cc3ccccc3nc2-1 | inactive | –
25 | N#Cc1ccc(CN2CC[C@@]3(CCCNC3)C2)cc1 | inactive | –
26 | C[C@H](N)Cc1c[nH]c2ccc(O)cc12 | inactive | –
27 | O=C(Nc1cccc(F)c1)N1CC2(CCNCC2)C1 | inactive | –
28 | COc1ccccc1CC1C(=O)C2CCN1CC2 (stereo unspecified) | inactive | –
29 | Cn1cccc1CNCCc1ccccc1 | inactive | –
30 | CCOC(=O)c1c(NC(=O)C(c2ccccc2)c2ccccc2)sc2c1C1CCN2CC1 | – | 1.58 µM (active)
31 | CC[C@@]1(c2ccc(N)cc2)CCC(=O)NC1=O | inactive | –
32 | CS(=O)(=O)O[C@H]1CN2CCC1CC2 | 8.53% [at 11.4 µM] | –
33 | CN(C)CCN(C)CCc1ccc(Cl)c(Cl)c1 | inactive | –
34 | C[C@H](CCC(=O)O)[C@H]1CC[C@]2(C)[C@@H]3C(=O)C[C@H]4C(C)(C)[C@@H](O)CC[C@]4(C)[C@H]3C(=O)C[C@@]12C | -0.996% [at 11.4 µM] | –
35 | CC[C@]1(OC(=O)CN)C(=O)OCc2c1cc1n(c2=O)Cc2cc3ccccc3nc2-1 | 6.92% [at 11.4 µM] | –
36 | CN(C)C(=O)Oc1cc(OC(=O)N(C)C)cc([C@@H](O)CNC(C)(C)C)c1 | -9.69% [at 25.6 µM] | –
37 | CN1CCc2cc(O)cc3c2[C@H]1Cc1ccc(O)c(O)c1-3 | inactive | –
38 | CCc1ccccc1NC(=O)NC1CC2CCC(C1)N2Cc1cccs1 (stereo unspecified) | inactive | –
39 | COc1cc2c3cc1Oc1c(O)c(OC)cc4c1[C@@H](Cc1ccc(cc1)Oc1cc(ccc1O)C[C@H]3N(C)CC2)N(C)CC4 | 2.87% [at 11.4 µM] | –
40 | O=C(Oc1ccccc1)N1CCC2(CCCN(Cc3ccccc3)C2)CC1 | inactive | –
41 | CCC(=O)O[C@@](Cc1ccccc1)(c1ccccc1)[C@@H](C)CN(C)C | inactive | –
42 | c1cnc(N2CC[C@@]3(CCCNC3)C2)nc1 | inactive | –
43 | O=C(c1ccco1)N1CCC[C@@]2(CCN(Cc3ccncc3)C2)C1 | – | 3.16 µM (active)
44 | NC1=Nc2ccccc2Oc2ccccc21 | inactive | –
45 | Clc1cncc(N2CCNCC2)n1 | – | 2 µM (active)
46 | CN1[C@@H]2CC[C@H]1CC(O[C@@H](c1ccccc1)c1ccc(Cl)cc1)C2 (stereo partly specified) | inactive | –

Row | SMILES | activity, negative = inhibition | AC50
47 | CCNC(=O)O/N=C(\C)c1sc(-c2ccccc2)nc1C | – | 8.91 µM (active)
48 | CCCC(CCC)C(=O)O | inactive | –
49 | C[C@@]12CC[C@H](O)C[C@@H]1CC[C@H]1[C@H]2CC[C@@]2(C)[C@@H](C3=CC(=O)OC3)CC[C@]12O | inactive | –
50 | C[C@@H]1[C@@H]2Cc3ccc(O)cc3[C@@]1(C)CCN2CC1CC1 | inactive | –
51 | C/C=C(\C)C(=O)O[C@@H]1C(C)=C2[C@H]([C@@H]1OC(=O)CCCCCCC)[C@@](C)(OC(C)=O)C[C@@H](OC(=O)CCC)[C@@]1(O)[C@H]2OC(=O)[C@]1(C)O | – | 31.6 µM (active)
52 | CCN(CC)C(=O)N[C@@H]1C[C@H]2c3cccc4[nH]cc(c34)C[C@@H]2N(C)C1 | inactive | –
53 | COc1ccc2[nH]c3c(c2c1)CCNC3 | inactive | –
54 | CCN1C[C@@]2(COC)CC[C@H](O)[C@@]34[C@@H]2C[C@@H]([C@@H]13)[C@]1(O)C[C@@H](OC)C2C[C@H]4[C@H]1[C@H]2OC(C)=O | inactive | –
55 | CCCN1CC[C@@H]2c3cc(O)ccc3CC[C@H]21 | inactive | –
56 | C[C@]1(C(=O)O)[C@@H]2CC[C@@H](O2)[C@@]1(C)C(=O)O | inactive | –
57 | CC(C)C(=O)CP(=O)(O)O | 13.2% [at 11.4 µM] | –
58 | C=C1[C@@H]2C[C@@]3([C@H]1O)[C@H]1C[C@@H]4[C@@]5(C)CC[C@H](O)[C@]4([C@H]1N(CC)C5)[C@H]3C[C@H]2O | -10.8% [at 25.6 µM] | –
59 | O=C(CN1CCCCC1)Nc1ccc(Br)cc1C(=O)c1ccccc1Cl | – | 8.91 µM (active)
60 | NC(N)=NCCC[C@H](N)C(=O)O | inactive | –
61 | c1ccc(C2CC2)c(OCC2=NCCN2)c1 | inactive | –
62 | O=C(Nc1ccccc1)N1CCCC2(CCN(C(=O)Oc3ccccc3)CC2)C1 | inactive | –
63 | C/C(O)=C(/C#N)C(=O)Nc1cc(Br)ccc1Br | inactive | –
64 | CCOC(=O)c1[nH]c(C)c(C(=O)N2CCC3(CC2)OCCO3)c1C | – | 20 µM (active)
65 | CCNC(=S)NC1CC2CCCC(C1)N2Cc1ccco1 (stereo unspecified) | inactive | –
66 | CC(C)c1c(CN(C)[C@@H](C)Cc2ccccc2)n(C)n(-c2ccccc2)c1=O | – | 7.94 µM (active)
67 | COc1cc2c(cc1OC)[C@]13CC[N@+]4(C)CC5=CCO[C@H]6CC(=O)N2[C@@H]1[C@@H]6[C@@H]5C[C@]34O | -6.22% [at 11.4 µM] | –
68 | O=C1NCN(c2ccccc2)C12CCN(CCCOc1ccc(F)cc1)CC2 | inactive | –
69 | COCC(=O)N1CCC2(CCCN(Cc3ccncc3)C2)CC1 | – | 5.01 µM (active)

Row | SMILES | activity, negative = inhibition | AC50
70 | COC(=O)[C@H]1C(=O)c2ccccc2O[C@@](C(=O)OC)(c2ccccc2)[C@@H]1c1ccccc1 | -6.83% [at 11.4 µM] | –
71 | N[C@H](CCCCCP(=O)(O)O)C(=O)O | inactive | –
72 | O=[As](O)(O)c1ccc(NCc2ccccc2)cc1 | -7.26% [at 11.4 µM] | –
73 | O=C1C2CCN(CC2)C1(CO)CO | -2.93% [at 11.4 µM] | 0.0631 µM (active)
74 | OC(c1ccccc1)(c1ccccc1)C1CCNCC1 | -22.6% [at 25.6 µM] | –
75 | O=NN(Cc1ccc(Cl)cc1)[C@@H](C(=O)O)c1ccccc1 | -22.5% [at 11.4 µM] | –
76 | COc1ccc2c(c1)[C@]13CCCC[C@@H]1[C@H](C2)N(C)CC3 | inactive | –
77 | NC(N)=NCCN=C(N)N | 3.96% [at 11.4 µM] | –
78 | Cc1sc2ccccc2c1CC1=NCCN1 | inactive | –
79 | C[N+]1(C)[C@@H]2CC[C@H]1CC(OC(=O)[C@@H](CO)c1ccccc1)C2 (stereo partly specified) | inactive | –
80 | c1ccc2c(N3CCNCC3)cccc2c1 | inactive | –
81 | Cc1cccc([C@H](C)c2cnc[nH]2)c1C | – | 0.2 µM (active)
82 | CCCCn1c(N)c(C(=O)NCc2cccs2)c2nc3ccccc3nc21 | – | 14.1 µM (active)
83 | C=C[C@H]1CN2CC[C@@H]1C[C@H]2[C@@H](O)c1ccnc2ccccc12 | inactive | –
84 | CCn1cc(C(=O)O)c(=O)c2cc3c(cc21)OCO3 | inactive | –
85 | COc1ccc(OC)c([C@H](O)[C@H](C)N)c1 | inactive | –
86 | CCCCN1C(=O)/C(=C\c2ccco2)C(=O)N(CCc2ccccc2)C1=O | – | 7.94 µM (active)
87 | C[C@]12N[C@H](Cc3ccccc31)c1ccccc12 | inactive | –
88 | CSC([N-]/N=C/c1cccc(C)n1)=[S]=[Cu].CS[C@H]([S-])[N-]/N=C/c1cccc(C)n1 | – | 0.251 µM (active)
89 | CC(C)(C)c1cc(C=C(C#N)C#N)cc(C(C)(C)C)c1O | – | 0.0316 µM (active)
90 | Cc1ccc(S(=O)(=O)N[C@@H](CCCCN)C(=O)CCl)cc1 | inactive | –
